Measured values published in PubChem BioAssay (Tox21).
Inconclusive results are not listed. Activity calls are given as the source filed them. Unless noted, calls come from the whole dose curve; as a rule, active = well fitted curve in the direction sought with a large enough effect in the repeat runs; inconclusive = weak or mixed curves; inactive = no such curve, though single readings can be large; an effect the other way counts as inactive or inconclusive.

Tests used:
[1] = target: Thyrotropin receptor (Homo sapiens) (UniProt P16473); test: qHTS assay to identify small molecule antagonists of the thyroid stimulating hormone receptor (TSHR) signaling pathway (AID 1259385; calls by dose curve; note: nearly all actives have a fitted effect of over 20% in size)
Method in brief: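 TSHR-HEK293 cells were plated and held 18 h at 37C/5% CO2, then given compound plus Ro20-1724 and stimulated with TSH at 1.5 ng/mL final. After 30 min at room temperature, cAMP was detected with cAMP-d2/anti-cAMP-cryptate (1 h) by fluorescence.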

[2] = qHTS assay to identify small molecule agonists of the estrogen receptor alpha (ER-alpha) signaling pathway in the presence of an antagonist - cell viability counter screen (AID 1259386);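 note: series mostly up to about 92 µM; cells exposed to compounds for 22 h at 37 °C before the viability read; nearly all actives have a fitted effect of over 30% in size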
Method in brief: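 Cell viability in VM7Luc4E2 cells (endogenous full-length ER-alpha) measured by CellTiter-Fluor fluorescence in the same wells as the luciferase screen. Cells pre-cultured 5 days in charcoal-stripped serum, then treated 22 h with compounds at 15 concentrations plus 10.0nM ICI-182,780.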

[3] = target: Progesterone receptor (Homo sapiens) (UniProt P06401); test: qHTS assay to identify small molecule agonists of the progesterone receptor (PR) signaling pathway (AID 1346784; calls by dose curve; note: nearly all actives have a fitted effect of over 30% in size; note: potency is the fitted concentration of half-maximal effect)
Method in brief: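 Agonist qHTS: compounds pinned onto 3,000 PR-UAS-bla HEK 293T cells per well in charcoal-stripped serum medium, 16hr at 37C, then beta-lactamase activity measured by LiveBLAzer FRET fluorescence after 2 hours at room temperature.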

[4] = target: Progesterone receptor (Homo sapiens) (UniProt P06401); test: qHTS assay to identify small molecule antagonists of the progesterone receptor (PR) signaling pathway (AID 1346795; active = well fitted inhibition curve with a large enough effect in the signal ratio in the repeat runs, not every such curve was filed as active; the % refers to the signal ratio)
Method in brief: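 Antagonist mode with agonist R5020 at 1 nM final and 16 hr incubation at 37C. Reporter was beta-lactamase driven by UAS in HEK293T (PR-UAS-bla), 2% charcoal-stripped serum; signal from LiveBLAzer FRET substrate, 2 hr at room temperature.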

[5] = qHTS assay to identify small molecule antagonists of the progesterone receptor (PR) signaling pathway - cell viability counter screen (AID 1346798); note: series mostly up to about 92 µM; nearly all actives have a fitted effect of over 50% in size
Method in brief: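 Cytotoxicity read as CellTiter-Glo luminescence (30 min, room temperature) in the same wells as the beta-lactamase readout. HEK293T PR-UAS-bla cells in charcoal-stripped 2% FBS received compound and R5020, then 16 h at 37C, 5% CO2.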

[6] = qHTS assay to identify small molecule agonists of the progesterone receptor (PR) signaling pathway - cell viability counter screen (AID 1346799; calls by dose curve; note: nearly all actives have a fitted effect of over 45% in size)
Method in brief: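 Cytotoxicity measured by CellTiter-Glo luminescence (30 min, RT) in the same wells as the PR beta-lactamase agonist read. Those HEK293T cells had 16 h compound treatment at 37 C in 2% charcoal-stripped FBS medium.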

[7] = qHTS assay to identify small molecule antagonists of the TGF-beta/Smad signaling pathway - cell viability counter screen (AID 1346824); note: nearly all actives have a fitted effect of over 50% in size
Method in brief: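 SBE-bla HEK 293T cells were plated overnight at 37 C, then given compounds in DMSO plus TGF-beta1 (added as 0.25 ng/mL solution) for 5 hr. After the bla read, CellTiter-Glo was added to the same wells and luminescence read after 30 min at room temperature.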

[8] = qHTS assay to identify small molecule agonists of the TGF-beta/Smad signaling pathway (AID 1346859; active = well fitted activation curve with a large enough effect in the signal ratio in the repeat runs, not every such curve was filed as active; the % refers to the signal ratio; note: series mostly up to about 77 µM)
Method in brief: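 Fluorescence (ex 405 nm; em 460 and 530 nm) was read 2 h after LiveBLAzer FRET substrate at RT. The preceding compound treatment of overnight-plated SBE-bla HEK293T cells lasted 5 h at 37 C.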

[9] = target: Thyrotropin-releasing hormone receptor (Homo sapiens) (UniProt P34981); test: qHTS assay to identify small molecule antagonists of the thyrotropin-releasing hormone receptor (TRHR) signaling pathway (AID 1346877; active = well fitted inhibition curve with a large enough effect in the repeat runs, not every such curve was filed as active; note: series mostly up to about 51 µM)
Method in brief: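 TRHR-expressing HEK293 cells loaded with calcium dye for 2 h at 37 C; compounds pre-incubated 5 min at room temperature before TRH challenge at 1 nM final. Intracellular calcium fluorescence read kinetically for 3 min; 15 concentrations in triplicate.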

[10] = target: Thyrotropin-releasing hormone receptor (Homo sapiens) (UniProt P34981); test: qHTS assay to identify small molecule agonists of the thyrotropin-releasing hormone receptor (TRHR) signaling pathway (AID 1346891; calls by dose curve; note: series mostly up to about 58 µM)
Method in brief: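 Agonist-mode intracellular calcium readout: kinetic fluorescence over 3 min at 1 s intervals after compound addition to TRHR-HEK293 cells (18 h seeded, 2 h dye-loaded at 37 C). Fifteen concentrations, triplicates.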

[11] = Human pregnane X receptor (PXR) small molecule agonists, qHTS cell viability counter screen (AID 1346977); note: nearly all actives have a fitted effect of over 50% in size
Method in brief: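 Same-well viability read: CellTiter-Fluor added after 23 hr compound exposure, fluorescence measured 1 hr later. Cells were PXR-Luc HepG2 seeded at 2,000/well in 5% charcoal-stripped FBS medium, rested 5 hr before dosing at 37 C.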

[12] = Caspase-3/7 induction in HepG2 cells by small molecules, qHTS assay (AID 1346978); note: nearly all actives have a fitted effect of over 15% in size
Method in brief: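 Wild-type HepG2 cells (2,000/well) were settled 5 h at 37 C, 5% CO2, then exposed to compounds in DMSO for 17 h. Caspase-3/7 activity was read by luminescence 30 min after adding Caspase-Glo 3/7 reagent at room temperature.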

[13] = Caspase-3/7 induction in CHO-K1 cells by small molecules, qHTS cell viability counter screen (AID 1346979); note: nearly all actives have a fitted effect of over 35% in size
Method in brief: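 Cytotoxicity counter screen: CellTiter-Fluor added to compound-treated wild-type CHO-K1 cells at 16 h (37C, 5% CO2), fluorescence measured 1 h later; same wells as caspase-3/7 measurement.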

[14] = Caspase-3/7 induction in HepG2 cells by small molecules, qHTS cell viability counter screen (AID 1346981); note: series mostly up to about 92 µM; nearly all actives have a fitted effect of over 30% in size
Method in brief: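 Wild-type HepG2 cells, 2,000/well, settled 5 hr at 37 C, 5% CO2 before compound addition. Viability read by CellTiter-Fluor fluorescence, reagent added after 16 hr compound exposure, then 1 hr at 37C, in the same wells as the caspase read.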

[15] = target: Nuclear receptor subfamily 1 group I member 2 (Homo sapiens) (UniProt O75469); test: Human pregnane X receptor (PXR) small molecule agonists, qHTS assay (AID 1346982); note: nearly all actives have a fitted effect of over 35% in size; note: potency is the fitted concentration of half-maximal effect
Method in brief: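 PXR-Luc HepG2 reporter cells (CYP3A4-driven luciferase) in 5% charcoal-stripped FBS medium, plated 5 h before compound addition, then treated 24 h at 37C. Luciferase read by ONE-Glo luminescence after 30 min at room temperature.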

[16] = Caspase-3/7 induction in CHO-K1 cells by small molecules, qHTS assay (AID 1346980); note: nearly all actives have a fitted effect of over 15% in size
Method in brief: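 Wild-type cells were seeded at 1,500 per well and settled 5 hr at 37 C, 5% CO2, then exposed to DMSO-dissolved compounds for 17 hr. Caspase-Glo 3/7 reagent was added, and luminescence was read after 30min at room temperature.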

[17] = target: Nuclear receptor subfamily 1 group I member 2 (Rattus norvegicus) (UniProt Q9R1A7); test: Rat pregnane X receptor (rPXR) activation by small molecules, qHTS assay (AID 1346983); settings: rPXR luciferase reporter cells, One-Glo luminescence, 24 h; hits give high values; note: nearly all actives have a fitted effect of over 20% in size
Method in brief: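 Cell-based rPXR luciferase reporter assay, 2,000 cells per well, rested 5hr at 37 C before compound addition in DMSO, then 24 hr at 37 C. One-Glo reagent was added and luminescence read after 30 min at room temperature.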

[18] = qHTS assay to identify small molecule agonists of the TGF-beta/Smad signaling pathway - cell viability counter screen (AID 1346829); note: top concentration of the series differs between compounds; nearly all actives have a fitted effect of over 45% in size
Method in brief: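 Same-well cytotoxicity: CellTiter-Glo added after the 2 hr room-temperature beta-lactamase substrate step, luminescence measured 30 min later; cells had 5 hr of compound at 37 C.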

[19] = target: Nuclear receptor subfamily 1 group I member 2 (Homo sapiens) (UniProt O75469); test: CYP3A4 induction through human pregnane X receptor (PXR) by small molecules, qHTS assay (AID 1346984); note: nearly all actives have a fitted effect of over 40% in size
Method in brief: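 DPX-2 HepG2 cells carrying a PXR response element and CYP3A4-promoter luciferase construct, treated with compounds 24 hr at 37C. Then P450-Glo CYP3A4 Luciferin-IPA substrate (3uM final) for 3 hr at 37C, One-Glo added, luminescence read.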

[20] = target: Nuclear receptor subfamily 1 group I member 2 (Homo sapiens) (UniProt O75469); test: Human pregnane X receptor (PXR) activation by small molecules, qHTS assay (AID 1346985); note: nearly all actives have a fitted effect of over 40% in size
Method in brief: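 DPX-2 cells (HepG2 co-transfected with a PXR response element and a CYP3A4-promoter luciferase construct) were seeded at 2,000 per well, rested 5 hr at 37C, then exposed to DMSO-dissolved compounds for 24 hr. Activation was read as luciferase luminescence.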
% is set by controls: 0 for no effect and ±100 for the full control effect.

Chain of Progesterone receptor (Homo sapiens) (P06401 whole entry, looked up): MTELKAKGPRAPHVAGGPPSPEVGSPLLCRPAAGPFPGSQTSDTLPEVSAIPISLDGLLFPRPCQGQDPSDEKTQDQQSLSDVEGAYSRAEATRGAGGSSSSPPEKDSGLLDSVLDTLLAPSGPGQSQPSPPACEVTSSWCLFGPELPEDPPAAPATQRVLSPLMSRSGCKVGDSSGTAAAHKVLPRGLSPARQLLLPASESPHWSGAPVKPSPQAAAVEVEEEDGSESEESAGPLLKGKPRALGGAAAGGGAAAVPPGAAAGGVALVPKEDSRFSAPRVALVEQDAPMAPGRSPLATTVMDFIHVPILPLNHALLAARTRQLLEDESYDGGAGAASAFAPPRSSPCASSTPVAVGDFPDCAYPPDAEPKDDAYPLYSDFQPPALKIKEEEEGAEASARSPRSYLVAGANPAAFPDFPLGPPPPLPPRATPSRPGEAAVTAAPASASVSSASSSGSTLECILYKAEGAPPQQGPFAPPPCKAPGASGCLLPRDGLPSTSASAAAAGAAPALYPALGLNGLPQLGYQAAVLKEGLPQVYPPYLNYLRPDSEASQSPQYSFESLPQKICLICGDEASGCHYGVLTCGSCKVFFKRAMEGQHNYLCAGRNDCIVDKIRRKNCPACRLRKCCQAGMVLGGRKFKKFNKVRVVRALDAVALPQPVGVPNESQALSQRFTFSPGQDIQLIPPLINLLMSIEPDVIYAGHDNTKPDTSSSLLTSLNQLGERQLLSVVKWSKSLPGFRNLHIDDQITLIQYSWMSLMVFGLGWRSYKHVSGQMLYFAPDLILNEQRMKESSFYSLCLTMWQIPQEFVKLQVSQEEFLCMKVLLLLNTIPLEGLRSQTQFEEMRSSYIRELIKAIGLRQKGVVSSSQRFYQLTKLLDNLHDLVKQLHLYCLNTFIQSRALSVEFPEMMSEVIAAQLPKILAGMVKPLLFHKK
Chain of Thyrotropin receptor (Homo sapiens) (P16473 whole entry, looked up): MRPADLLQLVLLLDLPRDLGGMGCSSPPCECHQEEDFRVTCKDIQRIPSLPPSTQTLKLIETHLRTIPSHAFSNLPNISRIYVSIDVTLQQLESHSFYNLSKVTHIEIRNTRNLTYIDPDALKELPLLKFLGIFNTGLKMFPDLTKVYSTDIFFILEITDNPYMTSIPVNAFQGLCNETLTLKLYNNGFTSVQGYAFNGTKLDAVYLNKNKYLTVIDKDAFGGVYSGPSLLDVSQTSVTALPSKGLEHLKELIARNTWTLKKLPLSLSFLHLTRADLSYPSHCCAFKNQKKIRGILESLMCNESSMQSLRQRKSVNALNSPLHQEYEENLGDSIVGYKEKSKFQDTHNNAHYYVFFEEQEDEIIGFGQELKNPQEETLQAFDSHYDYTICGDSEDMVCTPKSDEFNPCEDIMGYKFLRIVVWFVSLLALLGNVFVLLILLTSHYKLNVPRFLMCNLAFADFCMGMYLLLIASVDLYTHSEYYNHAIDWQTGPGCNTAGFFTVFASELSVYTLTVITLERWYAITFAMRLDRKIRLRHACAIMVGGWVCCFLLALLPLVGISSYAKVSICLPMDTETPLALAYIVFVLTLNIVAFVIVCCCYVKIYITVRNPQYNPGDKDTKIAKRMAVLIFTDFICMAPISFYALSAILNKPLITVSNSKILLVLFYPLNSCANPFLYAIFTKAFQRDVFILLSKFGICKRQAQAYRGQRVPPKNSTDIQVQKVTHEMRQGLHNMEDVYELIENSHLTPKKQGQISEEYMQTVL
Chain of Nuclear receptor subfamily 1 group I member 2 (Rattus norvegicus) (Q9R1A7 whole entry, looked up): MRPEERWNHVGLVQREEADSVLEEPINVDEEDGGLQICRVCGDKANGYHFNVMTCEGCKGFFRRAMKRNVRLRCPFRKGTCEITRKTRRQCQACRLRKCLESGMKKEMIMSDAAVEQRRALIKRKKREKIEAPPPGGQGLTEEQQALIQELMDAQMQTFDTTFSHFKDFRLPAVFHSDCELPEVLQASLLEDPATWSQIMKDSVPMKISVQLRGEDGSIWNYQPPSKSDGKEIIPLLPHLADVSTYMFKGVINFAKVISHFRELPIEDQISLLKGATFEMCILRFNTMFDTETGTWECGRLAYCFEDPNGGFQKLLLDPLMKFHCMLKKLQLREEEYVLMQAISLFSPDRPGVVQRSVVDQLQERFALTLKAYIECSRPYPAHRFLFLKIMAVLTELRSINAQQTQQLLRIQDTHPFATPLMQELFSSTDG
Chain of Nuclear receptor subfamily 1 group I member 2 (Homo sapiens) (O75469 whole entry, looked up): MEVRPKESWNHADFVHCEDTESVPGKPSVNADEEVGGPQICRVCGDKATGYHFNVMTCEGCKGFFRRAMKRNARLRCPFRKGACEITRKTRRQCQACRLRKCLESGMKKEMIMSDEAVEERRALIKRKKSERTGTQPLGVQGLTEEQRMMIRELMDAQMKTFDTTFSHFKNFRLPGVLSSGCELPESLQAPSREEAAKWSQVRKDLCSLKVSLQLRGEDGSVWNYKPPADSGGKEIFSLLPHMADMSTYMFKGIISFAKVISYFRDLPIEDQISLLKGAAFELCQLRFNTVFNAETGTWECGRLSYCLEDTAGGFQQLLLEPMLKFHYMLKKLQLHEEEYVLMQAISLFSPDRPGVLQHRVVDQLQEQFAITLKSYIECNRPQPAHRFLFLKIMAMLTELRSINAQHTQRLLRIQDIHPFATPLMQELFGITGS
Chain of Thyrotropin-releasing hormone receptor (Homo sapiens) (P34981 whole entry, looked up): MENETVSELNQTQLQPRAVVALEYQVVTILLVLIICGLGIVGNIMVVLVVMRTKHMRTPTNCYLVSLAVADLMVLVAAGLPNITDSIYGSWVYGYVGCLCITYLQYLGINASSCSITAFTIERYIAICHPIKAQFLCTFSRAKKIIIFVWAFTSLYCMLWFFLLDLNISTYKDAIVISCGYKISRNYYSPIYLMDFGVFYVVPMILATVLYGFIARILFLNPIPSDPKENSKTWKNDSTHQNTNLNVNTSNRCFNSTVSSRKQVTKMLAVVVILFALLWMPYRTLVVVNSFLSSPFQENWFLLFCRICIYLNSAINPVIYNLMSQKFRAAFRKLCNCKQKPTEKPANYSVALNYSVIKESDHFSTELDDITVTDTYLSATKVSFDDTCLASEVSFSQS

CC(C)(C)NC(N)=O
inactive: outcome [1] | Potency [2] | Potency [3] | Potency [4] | Potency [5] | Potency [6] | outcome [7] | outcome [8] | outcome [9] | outcome [10] | Potency [11] | Potency [12] | Potency [13] | Potency [14] | Potency [15]

CC(C)=O
inactive: outcome [1] | Potency [2] | Potency [3] | Potency [4] | Potency [5] | Potency [6] | outcome [7] | outcome [8] | outcome [9] | outcome [10] | Potency [11] | Potency [12] | Potency [13] | outcome [16] | Potency [14] | max activation [17] -0.452%

CN(CCOc1ccc(NS(C)(=O)=O)cc1)CCc1ccc(NS(C)(=O)=O)cc1
inactive: outcome [1] | Potency [2] | Potency [3] | Potency [4] | Potency [5] | Potency [6] | outcome [18] | outcome [8] | Potency [11] | Potency [12] | Potency [13] | outcome [16] | Potency [15] | max activation [17] -6.17% | Potency [19]

Nc1cccc(O)c1
inactive: outcome [1] | Potency [2] | Potency [3] | Potency [4] | Potency [5] | Potency [6] | outcome [7] | outcome [8] | outcome [9] | outcome [10] | Potency [11] | Potency [12] | Potency [13] | Potency [14] | Potency [15]

CCCCCCCC/C=C\CCCCCCCC(=O)OCCCC
inactive: activity change, negative = inhibition [1] 2.54% [at 19 µM] | activity change, negative = cytotoxicity [2] -4.95% [at 19 µM] | activity change, negative = inhibition [4] -2.42% [at 18.9 µM] | activity change, negative = cytotoxicity [6] 0% [at 19 µM] | viability change, negative = cytotoxic [7] 2.1% [at 15.8 µM] | activity change, negative = cytotoxicity [18] 0.118% [at 15.8 µM] | activation [8] -1.96% [at 15.8 µM] | activity, negative = inhibition [9] 8.97% [at 10.5 µM] | activation [10] 0.159% [at 11.8 µM] | activity change, negative = cytotoxicity [11] 1.78% [at 19 µM] | caspase activation [12] 0.919% [at 19 µM] | activity change, negative = cytotoxicity [13] 3.24% [at 19 µM] | caspase-3/7 activation [16] -0.343% [at 19 µM] | activity change, negative = cytotoxicity [14] 2.37% [at 19 µM] | activation [15] 3.05% [at 19 µM]
active: Potency [3] 1.24 µM

Cc1cc(C(C)(C)C)c(O)c(C)c1CC1=NCCN1
inactive: outcome [1] | Potency [2] | Potency [3] | Potency [4] | Potency [5] | outcome [7] | outcome [18] | outcome [8] | outcome [9] | outcome [10] | Potency [11] | Potency [12] | Potency [13] | outcome [16] | Potency [15]

O=C(NCCc1c[nH]c2ccccc12)c1cccnc1
active: Potency [15] 26.6 µM
inactive: outcome [1] | Potency [2] | Potency [3] | Potency [4] | Potency [6] | outcome [7] | outcome [18] | outcome [8] | outcome [9] | outcome [10] | Potency [11] | Potency [12] | Potency [13] | outcome [16] | Potency [14] | Potency [19] | Potency [20]

C[C@H](N)[C@H](O)c1cccc(O)c1
inactive: outcome [1] | Potency [2] | Potency [3] | Potency [4] | Potency [5] | Potency [6] | outcome [7] | outcome [8] | outcome [9] | outcome [10] | Potency [11] | Potency [12] | Potency [13] | outcome [16] | Potency [14] | Potency [15] | max activation [17] -0.575% | Potency [20]
